Assay results as given in PubChem BioAssay (NCI).
Where “and” joins values, the source holds several entries; their conditions need not be identical. Equal entries are not always repeated. This is part of a sample that, as a whole, favours compounds with a hit. Of some 83,000 tested, about 20% had one in any assay.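 Assay: single dose, 48 h. Readout: percent growth (0 = no net growth; negative = cell death). Active: <10.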 Calls of active or inactive are those of the source.

tested on: MDA-MB-468 breast; test: NCI-60 one-dose screen, 48 h (100 = growth as untreated, 0 = no growth, -100 = all killed); conditions: 10 µM unless noted

SMILES | growth
CCOC(=O)C1=C(N)Oc2c(sc3c(C)cccc23)C1c1ccc(Cl)cc1 (configuration not stated) | -2.2% (active)
CCCCCCCCCCCCCCCCOc1ccc(S(=O)(=O)N(C)C)cc1[N+](=O)[O-] | 84.2% (inactive)
O=C(Nc1ccccc1O)c1ccc(CNC(=O)c2ccsc2Nc2ccnc(C(F)(F)F)c2)cc1 | -17.2% (active)
COc1ccc(Nc2nc(-c3cc(O)c(C)c(C)c3O)cs2)cc1 | -6.65% (active)
COc1cc(-c2nc(Nc3nc4ccccc4s3)[nH]c(=O)c2C#N)cc(OC)c1O | 105% (inactive)
COc1ccc(Cn2cc(C(=O)N=Nc3c(O)[nH]c4c(C)cccc34)nn2)cc1 | 89.2% (inactive)
Cc1ccc2c(c1)C(C)Cc1c(ncnc1-n1cnc3cc(C)ccc31)N2C (configuration not stated) | 9.76% (active)
COc1cc(C(=O)/C=C/c2c(Cl)nc3sccn23)cc(OC)c1OC | 60.1% (inactive)
CC(C)(C)c1cc(NC(=O)Nc2ccc(-c3cn4c5c(sc4n3)CCc3cn(CCCN4CCCCC4)cc3-5)cc2)no1 | -76% (active)
COc1cc(NC(=O)C2=C(C)NC(C)=C(C(=O)Nc3cc(OC)c(Cl)cc3OC)C2c2cccc([N+](=O)[O-])c2)c(OC)cc1Cl | -11.7% (active)
CC1(C)CCC(S(=O)(=O)c2ccc3c(c2)/C(=N\O)c2cc(S(=O)(=O)N4CCC(O)(c5cccc(C(F)(F)F)c5)CC4)ccc2-3)CC1 | -78.4% (active)
Cc1ccc(SC2c3ccc(C)cc3Oc3nc(N)c(C#N)c(N)c32)cc1 (configuration not stated) | -36.5% (active)
CC[C@@](C)(NC(=O)[C@H](C)NC(=O)CCNC(=O)C(C)(C)NC(=O)[C@H](C)NC(=O)[C@@H]1CCCN1C(=O)[C@@](C)(CC)NC(=O)[C@H](Cc1ccccc1)NC(=O)C1CCCN1C(=O)C(C)(C)NC(=O)C1CCCN1C(=O)C(C)(C)NC(C)=O)C(=O)NCCC(=O)N[C@@H](CC(C)C)C(=O)NC(C)(C)C(=O)NCCC(=O)N[C@@H](CC(C)C)C(=O)NC(C)(C)C(=O)NC(C)(C)C(=O)N[C@@H](CC(C)C)C(=O)NCCC(=O)NCO (some centres not stated) | -91.9% (active)
CS(CCCCN=C=S)=NC(=O)c1c(F)c(F)c(F)c(F)c1F (configuration not stated) | 30.1% (inactive)
NC(N)=NC(N)=NCCCc1ccccc1 | -0.206% [100 µM] (active)
CCOC(=O)C#Cc1c(C(=O)OCC)nnn1[C@@H]1O[C@H](COC(C)=O)[C@@H](OC(C)=O)[C@H]1OC(C)=O | 61.5% (inactive)
O=c1nc(Nc2cccc(Cl)c2)oc2cc(Cl)oc(=O)c12 | 75.1% (inactive)
COc1ccc(OC)c(NC2=C(Cl)C(=O)C(C)=C(C)C2=O)c1 | -31.6% (active)
Cn1cc(-c2nn3cc(-c4cccs4)nc3s2)c2cc(F)ccc21 | 44.4% (inactive)
O=S(=O)(NCCNc1cc(-c2cn(-c3ccccc3)nc2-c2cccc(O)c2)ccn1)c1cccc(F)c1 | 15.2% (inactive)
CCCCN=C(N)c1ccc(OCCSCCOc2ccc(C(N)=NCCCC)cc2)cc1 | 38.9% (inactive)
Cc1cc(C)cc(OCC(=O)O)c1 | 131% (inactive)
C=CCS(C)(=O)=O | 95.9% (inactive)
COc1ccc(Nc2ncccc2C(=O)NCc2cn(Cc3cccc(Oc4ccccc4)c3)nn2)c(OC)c1 | 14.8% (inactive)
Clc1ccc2[nH]cc(-c3nn4cc(-c5ccncc5)nc4s3)c2c1 | 42.4% (inactive)
COc1ccc2c(c1)c1nc3cc(C)c(C)cc3nc1n2CCN(C)C | -2.58% (active)
CCOC(=O)C1=CC(=O)CC(C)(C)O1 | 117% (inactive) and 108% (inactive)
